Compounds with a hit are over-represented: about 4.3% of the library has one in this group of screens.
ADAM10 inh: human ADAM10 inhibitors, primary screen, biochemical, QFRET, HTS | Disintegrin and metalloproteinase domain-containing protein 10 (Homo sapiens), O14672 | actives 0.62% (n = 370,000) | inhibition, % at 7 µM | recombinant ADAM10, EDANS/DABCYL FRET peptide cleavage, 3 h;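 active = inhibition above a per-campaign cutoff equal to the mean of compounds falling between control-based bounds plus 3 SD, cut at about 20% in these data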;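 also: 0% = DMSO wells while the 100% control is not disclosed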
FAS-TE inh: FAS thioesterase domain inhibitors, primary screen, biochemical, fluorescence intensity, uHTS. Fatty acid synthase (Homo sapiens), P49327. recombinant FAS-TE, OMFH fluorogenic substrate, fluorescence endpoint. inhibition, % at 15 µM. actives 0.67% (n = 360,000);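 active = compounds whose normalised, plate-corrected inhibition of enzyme fluorescence in the single-dose primary screen is 50% or more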;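 also: 0% = DMSO with enzyme and 100% = substrate without enzyme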
GRIN3A LBD mod: binders of NR3A ligand-binding domain, primary screen, biophysical, differential scanning fluorimetry, uHTS; Glutamate receptor ionotropic, NMDA 3A (GRIN3A) ligand-binding domain; NR3A LBD differential scanning fluorimetry, Tm shift; 0% = protein alone, 100% = glycine-bound protein; Tm shift relative to glycine control, % at 25 µM; actives 2.5% (n = 340,000);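 active = melting temperature shift of at least 10% of the positive control shift, at one fixed dose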
ADAM17 inh: ADAM17 inhibitors, primary screen, biochemical, QFRET; recombinant ADAM17, EDANS/DABCYL FRET peptide cleavage; inhibition, % at 6.95 µM; Disintegrin and metalloproteinase domain-containing protein 17 (Homo sapiens), P78536; actives 0.83% (n = 370,000);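 active = inhibition above the mean of compounds lying between control limits plus 3 SD, set per campaign, cut at about 8.5% in these data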;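 also: 0% = DMSO-only wells as the low control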
HGIII-sPLA2 inh: human group III sPLA2 inhibitors, primary screen, biochemical, QFRET, BODIPY PC-A2 liposome substrate | Group 3 secretory phospholipase A2 (Homo sapiens), Q9NZ20 | QFRET BODIPY PC-A2 liposome hydrolysis, fluorescence | inhibition, % at 12.2 µM | actives 0.56% (n = 370,000);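 active = inhibition above mean plus 3 SD of compounds lying within the high and low control bounds, cut at about 19% in these data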;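 also: 0% = median of test compound wells and 100% = no enzyme DMSO wells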
hGIII sPLA2 conf: human group III sPLA2 inhibitors, confirmation, biochemical, QFRET, triplicate | AID 743280, 2014 | shares compounds with HGIII-sPLA2 inh | actives 34% (n = 2,000) | inhibition, % at 12.2 µM | recombinant hGIII-sPLA2, BODIPY PC-A2 QFRET fluorescence;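 active = mean inhibition across triplicates above the hit cutoff set in the earlier primary screen, cut at about 19% in these data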;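 also: 0% = enzyme with DMSO and 100% = DMSO wells lacking enzyme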
535nm interf: 535nm fluorescence optical interference, confirmation, artefact control for HGIII-sPLA2 inhibitor project, biochemical, QFRET. AID 743282, 2014. BODIPY FL product fluorescence interference. shares compounds with HGIII-sPLA2 inh. inhibition, % at 12.2 µM. actives 8.5% (n = 2,000);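 active = average inhibition above the solvent-only control mean plus 3 SD, cut at about 6% in these data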;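 also: 0% = DMSO with substrate plus product and 100% = DMSO with substrate alone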
535nm interf DR: 535nm fluorescence optical interference, dose response, artefact control for HGIII-sPLA2 inhibitor project, biochemical, QFRET; shares compounds with HGIII-sPLA2 inh; BODIPY FL product fluorescence interference, cell-free; 240 tested, under 10 active; AID 743455, 2014; IC50, µM;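 active = IC50 at or below 10 µM; inactive = IC50 above 10 µM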
Starred values were filed as active, the others as inactive.

Cc1ccc(Nc2n[nH]c(=S)s2)c(C)c1 was read as ADAM10 inh -9, FAS-TE inh -4, ADAM17 inh -2, HGIII-sPLA2 inh 20*, hGIII sPLA2 conf 30*, 535nm interf 2 and 535nm interf DR >122.
`O=C(CSCc1ccccc1Br)NNC(=S)NCc1ccco1` gave ADAM10 inh 19, FAS-TE inh 0, GRIN3A LBD mod 0, ADAM17 inh 8, HGIII-sPLA2 inh 40*, hGIII sPLA2 conf 48* and 535nm interf 8.8*.
CC(C)NC(=O)c1ccc(-c2ccccc2C(F)(F)F)o1 was read as ADAM10 inh 3, FAS-TE inh 2, GRIN3A LBD mod 1, ADAM17 inh -1 and HGIII-sPLA2 inh 3.
For O=C(CNc1ccccc1)N/N=C/c1c[nH]c2ccccc12 the results were ADAM10 inh 6, FAS-TE inh 0, GRIN3A LBD mod 9, ADAM17 inh -2 and HGIII-sPLA2 inh 1.
`CCNC(=S)NNC(=O)CSc1nc2ccccc2c(=O)n1-c1ccc(Cl)cc1` gave ADAM10 inh 10, ADAM17 inh 4, HGIII-sPLA2 inh 32*, hGIII sPLA2 conf 25* and 535nm interf 4.
Screening CCOC(=O)CSc1ccc(-c2nc3ccccc3[nH]2)cn1 returned ADAM10 inh -173, FAS-TE inh -8, GRIN3A LBD mod -6, ADAM17 inh -55 and HGIII-sPLA2 inh 4.
`O=C1CCCC(=O)N1c1ccc(N2CCN(c3ccccc3)CC2)c([N+](=O)[O-])c1` gave ADAM10 inh 3, FAS-TE inh -6, GRIN3A LBD mod 2, ADAM17 inh -1 and HGIII-sPLA2 inh -2.
Screening O=C(Cc1ccccc1)NC1CCCCN(Cc2ccc(Cl)cc2)C1=O (configuration not stated) returned ADAM10 inh 6, ADAM17 inh 6 and HGIII-sPLA2 inh 0.
O=C(c1cc2ccccc2o1)c1cccs1 was read as ADAM10 inh -5, FAS-TE inh 6, GRIN3A LBD mod 1, ADAM17 inh 1 and HGIII-sPLA2 inh 4.
Screening COc1cc(NS(=O)(=O)c2ccc(NC(=O)/C(=C/c3ccccc3Cl)NC(=O)c3ccccc3)cc2)nc(OC)n1 returned ADAM10 inh 8, FAS-TE inh -4, GRIN3A LBD mod 1, ADAM17 inh 4 and HGIII-sPLA2 inh -42.
CCc1cccc(CC)c1NC(=S)NCC(c1cccnc1)N1CCOCC1 (configuration not stated) was read as ADAM10 inh -3, FAS-TE inh -9, GRIN3A LBD mod 0, ADAM17 inh -6, HGIII-sPLA2 inh 24*, hGIII sPLA2 conf 18 and 535nm interf -6.
Screening CCOc1ccc(/C=N/n2c(-c3ccccc3)n[nH]c2=S)cc1 returned ADAM10 inh 0, FAS-TE inh 4, GRIN3A LBD mod 4, ADAM17 inh 0 and HGIII-sPLA2 inh 3.
`CC(C)(C)c1cc(C(=O)N/N=C/c2ccccc2O)n(-c2ccccc2)n1` gave ADAM10 inh -5, FAS-TE inh 14, GRIN3A LBD mod 1, ADAM17 inh -5, HGIII-sPLA2 inh 28*, hGIII sPLA2 conf -4 and 535nm interf -19.
COC(=O)[C@]12C[C@H](CC(=O)NCc3cccs3)C(=O)N(CCc3ccc(OC)c(OC)c3)C1=C[C@H](C1CCCC1)O[C@@H]2C was read as ADAM10 inh 8, ADAM17 inh 6 and HGIII-sPLA2 inh -15.
For CCSC(=S)c1c(C)[nH]n(-c2ccccc2)c1=O the results were ADAM10 inh 4, FAS-TE inh -6, GRIN3A LBD mod 5, ADAM17 inh -1, HGIII-sPLA2 inh 19*, hGIII sPLA2 conf 12 and 535nm interf -1.
Screening CCN(CC)S(=O)(=O)c1ccc(C)c(NC(=O)COc2ccc3c(C)cc(=O)oc3c2)c1 returned ADAM10 inh -3, FAS-TE inh -2, GRIN3A LBD mod -2, ADAM17 inh -7, HGIII-sPLA2 inh 20*, hGIII sPLA2 conf -12 and 535nm interf -11.
CS(=O)(=O)c1ccc(C(=O)OCC(=O)NC(=O)C2COc3ccccc3O2)cc1[N+](=O)[O-] (configuration not stated) was read as ADAM10 inh -10, FAS-TE inh 1, GRIN3A LBD mod -2, ADAM17 inh -3 and HGIII-sPLA2 inh 2.
For CCCNC(=O)COC(=O)c1cc2c(=O)n3ccccc3nc2s1 the results were ADAM10 inh inactive, FAS-TE inh -9, GRIN3A LBD mod -5, ADAM17 inh -345, HGIII-sPLA2 inh 19*, hGIII sPLA2 conf -4 and 535nm interf -4.
For COc1ccc(N2C(=O)C3[C@@H](C2=O)C2(Cl)C(Cl)=C(Cl)C3(Cl)C2(OC)OC)cc1 (some centres not stated) the results were ADAM10 inh 4, FAS-TE inh 5, GRIN3A LBD mod -11, ADAM17 inh 1 and HGIII-sPLA2 inh -16.
O=C(NNC(=S)NC(=O)c1ccccc1Cl)c1cccc([N+](=O)[O-])c1 was read as ADAM10 inh -6, FAS-TE inh 5, GRIN3A LBD mod -8, ADAM17 inh 0, HGIII-sPLA2 inh 25*, hGIII sPLA2 conf 37*, 535nm interf -1 and 535nm interf DR >122.
O=C(NNC(=S)NC(=O)c1ccccc1[N+](=O)[O-])c1ccccc1[N+](=O)[O-] was read as ADAM10 inh 4, FAS-TE inh -2, GRIN3A LBD mod 0, ADAM17 inh -1, HGIII-sPLA2 inh 23*, hGIII sPLA2 conf 24* and 535nm interf 0.
For CCCP(=O)(CCC)CCP(=O)(c1ccccc1)c1ccccc1 the results were ADAM10 inh -5, FAS-TE inh -15, GRIN3A LBD mod -5, ADAM17 inh -2, HGIII-sPLA2 inh 20*, hGIII sPLA2 conf 4 and 535nm interf -11.
Screening CNc1nc2c(-c3ccc(Cl)cc3)nnn2c2ccccc12 returned ADAM10 inh -8, FAS-TE inh 1, GRIN3A LBD mod 3, ADAM17 inh -5 and HGIII-sPLA2 inh 2.
`CCn1c(SCC(=O)c2ccc(-c3ccccc3)cc2)nnc1-c1ccccc1OC` gave ADAM10 inh 9, ADAM17 inh 5 and HGIII-sPLA2 inh -58.

Screening data from PubChem.
